Source: PubChem BioAssay
Many of the other results were omitted from the sample, so hits are more common in it than they were.
RE007 growth inh: less growth of the S. pombe RE007 Vpr strain; S. pombe RE007 Vpr strain, BacTiter-Glo ATP luminescence, 24 h; Potency, µM (highest dose often 92.2 µM), inactives show top-dose activity change, negative = less growth, most hits filed as inhibitors; 360,000 compounds, 0.21% hits; active = well fitted falling curve with a large enough effect; inconclusive = small, poorly fitted or top-dose-only effect; inactive = no such curve, though single readings can be large or run the other way; also: potency is read from the fitted curve at half-maximal effect; % is scaled to controls: 0 for no effect and ±100 for the full control effect; nearly all actives have a fitted effect of over 50% in size
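Fission yeast strain RE007, carrying one chromosomally integrated HIV-1 vpr copy, was seeded at OD 0.01 in PMG+AL medium with 23 nL pinned compound. After 24 h at 30 °C and 99% humidity, viability was read by BacTiter-Glo luminescence.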
Cycloheximide cs: counter-screen hit for Shiga toxin inhibitors, cycloheximide | cell reporter, cycloheximide protein synthesis inhibition counterscreen | max response, % | 300,000 compounds, 12% hits; in the data active = max response mostly above about 13%, no sharp cut-off; inactive = mostly below about 14%; also: read at 38.3 µM for the half of the compounds with a filed dose; 0% is about no effect
TbPYK inhibitor: blocks Trypanosoma brucei pyruvate kinase. Potency, µM (series often up to 76.8 µM), for the others: at the highest dose activity, negative = inhibition, most hits filed as inhibitors. TbPYK enzyme, Kinase-Glo Plus ATP luminescence, 45 min. 410,000 compounds, 0.12% hits; also: potency is read from the fitted curve at half-maximal effect; % is scaled to controls: 0 for no effect and ±100 for the full control effect; nearly all actives have a fitted effect of over 50% in size
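Luminescence from Kinase-Glo Plus, added after a 45-minute room-temperature reaction, served as the end-point read-out. The enzyme and substrate were preincubated with compound before ADP (130 uM final) initiated turnover. Concentration-effect curves came from normalized qHTS data.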
LmPK inhibitor: inhibitors of Leishmania mexicana pyruvate kinase | purified LmPK, Kinase-Glo ATP luminescence, 1 h | 290,000 compounds, 0.37% hits | Potency, µM (titrated, usually from 57.5 µM), for inactives: at the highest dose activity change, negative = inhibition, hits mostly inhibitors; also: potency is read from the fitted curve at half-maximal effect; % is scaled to controls: 0 for no effect and ±100 for the full control effect
Target sequence (Q27686 whole entry, looked up): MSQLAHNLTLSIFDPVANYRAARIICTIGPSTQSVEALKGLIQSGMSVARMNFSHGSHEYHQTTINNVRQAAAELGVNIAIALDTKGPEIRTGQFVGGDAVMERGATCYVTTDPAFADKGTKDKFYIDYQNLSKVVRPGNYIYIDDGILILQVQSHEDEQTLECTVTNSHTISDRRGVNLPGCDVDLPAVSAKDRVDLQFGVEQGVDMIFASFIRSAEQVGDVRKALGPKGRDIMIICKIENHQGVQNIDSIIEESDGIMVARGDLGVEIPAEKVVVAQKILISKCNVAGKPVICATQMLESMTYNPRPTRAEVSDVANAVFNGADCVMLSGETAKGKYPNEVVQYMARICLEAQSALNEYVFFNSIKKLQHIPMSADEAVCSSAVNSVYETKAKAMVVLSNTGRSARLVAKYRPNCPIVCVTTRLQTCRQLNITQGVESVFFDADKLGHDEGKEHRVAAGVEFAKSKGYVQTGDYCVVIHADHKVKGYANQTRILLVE
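Pyruvate kinase activity monitored as ATP production (luciferase luminescence). Conditions: 0.1 nM enzyme, 0.5 mM PEP, 0.1 mM ADP, 1 h, RT; normalized against uninhibited and no-enzyme wells.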
FBPA Giardia inh: blocks Giardia fructose-bisphosphate aldolase activity. 290,000 compounds, 0.71% hits. purified Giardia FBPA. AID 2451. Potency, µM (highest dose often 59.6 µM), inactives show top-dose activity, negative = inhibition, hits mostly inhibitors; also: potency is read from the fitted curve at half-maximal effect; % is scaled to controls: 0 for no effect and ±100 for the full control effect; nearly all actives have a fitted effect of over 55% in size
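Giardia FBPA (40 nM reagent) was preincubated 10 min at RT with compound (up to 57.5 uM final), then substrate plus GAPDH/TPI/NAD/arsenate coupling system with diaphorase/resazurin was added; resorufin fluorescence (525/598 nm) was read after 20 min.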
Shiga inhibitor: Shiga toxin inhibition. Vero cells, Shiga toxin protein synthesis inhibition reporter. inhibition, % at 38.7 µM. 290,000 compounds, 9.2% hits; in the data active = inhibition mostly above about 28%, no sharp cut-off; inactive = mostly below about 43%; also: 0% is about no effect
The depositor's hits bear a star; [ ] = another dose, or the depositor's remark. Unless noted, calls follow the shape of the dose curve; as a rule, active = well fitted curve in the direction sought with a large enough effect; inconclusive = small, poorly fitted or top-dose-only effect, or another doubt; inactive = no such curve, though single readings can be large; an effect the other way counts as inactive or inconclusive.

Screening COc1cc(OC)cc(-c2nc3nc(C)c(CCC(=O)Nc4ccc(C)c(C)c4)c(C)n3n2)c1 returned TbPYK inhibitor -3.3%.
`CC(C)Cc1nnc(NC(=O)c2ccc(-n3cncn3)c([N+](=O)[O-])c2)s1` gave RE007 growth inh 15.7% and TbPYK inhibitor -4.8%.
`CC(C)Nc1ccc(-c2nc(-c3ccccn3)no2)cc1[N+](=O)[O-]` gave TbPYK inhibitor -5.1%.
Cc1cc(C)c2c(=O)n3c(nc2c1)C(Cc1ccc(O)cc1)NC(=O)c1cc2ccccc2cc1-3 (configuration not stated) was read as RE007 growth inh 0.8% and TbPYK inhibitor -7.3%.
For COc1ccc(/C=C/C(=O)N2CCC(c3ccccc3)C2)cc1 (configuration not stated) the results were RE007 growth inh -11.6%, Cycloheximide cs 12.3, TbPYK inhibitor -7.6%, LmPK inhibitor 1.9%, FBPA Giardia inh -1.0% and Shiga inhibitor 12.0.
For O=C(/C=C/c1cccs1)c1ccc(NC(=O)c2ccccc2F)cc1 the results were RE007 growth inh 7.8%, Cycloheximide cs 25.2*, TbPYK inhibitor -5.6%, LmPK inhibitor -1.0%, FBPA Giardia inh 5.1% and Shiga inhibitor 40.3*.
For CC(C)CN1CCC(=O)N(CCOc2ccccc2)CC1 the results were RE007 growth inh -2.9%, Cycloheximide cs 27.8*, TbPYK inhibitor -4.8%, LmPK inhibitor 7.3%, FBPA Giardia inh -3.0% and Shiga inhibitor 27.8*.
c1ccc2c(c1)Nc1cc3ccccc3cc1S2 was read as RE007 growth inh -9.7%, Cycloheximide cs 26.0*, TbPYK inhibitor -2.5%, LmPK inhibitor 3.5%, FBPA Giardia inh inconclusive and Shiga inhibitor 46.7*.
Screening O=C(N/N=C/c1ccc([N+](=O)[O-])s1)c1ccccc1 returned RE007 growth inh 14.3%, Cycloheximide cs 20.1*, TbPYK inhibitor -1.5%, LmPK inhibitor -8.7%, FBPA Giardia inh -2.9% and Shiga inhibitor 40.3.
`O=C(NCc1ccncc1)c1cncc(Br)c1` gave RE007 growth inh 8.4%, Cycloheximide cs 0.3, TbPYK inhibitor -9.3%, LmPK inhibitor -1.8%, FBPA Giardia inh 4.1% and Shiga inhibitor 19.7.
`CNc1cccc(-c2ccc(C(=O)N3CCOCC3)cc2)n1` gave RE007 growth inh 4.7%[18.4 µM] and TbPYK inhibitor -20.6%.
Screening O=C(COc1ccc(Cl)cc1)Nc1ccc(C(=O)OCc2cc(=O)n3ccsc3n2)cc1 returned TbPYK inhibitor 3.0%.
Screening O=C(CSc1nccn1Cc1ccccc1)Nc1ccccc1 returned RE007 growth inh -20.0%, Cycloheximide cs 17.7*, TbPYK inhibitor -2.3%, LmPK inhibitor -0.9% and Shiga inhibitor 33.1*.
For COc1ccc(CN2CCN(Cc3c[nH]c4ccccc34)CC2)c(OC)c1 the results were RE007 growth inh -13.6% and TbPYK inhibitor -4.7%.
For CC1CCN(C(CC(=O)c2ccccc2)C(=O)c2ccccc2)CC1 (configuration not stated) the results were RE007 growth inh 4.47µM* and TbPYK inhibitor 20µM*.
For Cn1c(=NC(=O)CCl)sc2ccccc21 the results were RE007 growth inh inconclusive, Cycloheximide cs 28.4*, TbPYK inhibitor 1.7%, LmPK inhibitor -4.8% and Shiga inhibitor 46.0.
For CC(C)(C)c1nc(NC(=O)Nc2ccccc2)sc1Br the results were RE007 growth inh -10.4%, Cycloheximide cs 45.6*, TbPYK inhibitor 1.7%, LmPK inhibitor -5.2%, FBPA Giardia inh -4.6% and Shiga inhibitor 71.3*.
For Cc1c(C(=O)/C=C/c2cccs2)oc2ccc(F)cc12 the results were RE007 growth inh -0.5%, Cycloheximide cs 36.0*, TbPYK inhibitor -5.7%, LmPK inhibitor 0.2%, FBPA Giardia inh -0.5% and Shiga inhibitor 72.6*.
`CCc1ccc(NC(=O)C2(C)Cc3ccccc3C(=O)O2)cc1` (configuration not stated) gave RE007 growth inh 3.7%, Cycloheximide cs 25.7*, TbPYK inhibitor 1.7%, LmPK inhibitor 6.5%, FBPA Giardia inh -7.5% and Shiga inhibitor 41.2*.
Cc1cc2c(cc1C)-n1nnnc1C(N1CCN(CC(=O)NC(C)C)CC1)C(=O)N2 (configuration not stated) was read as RE007 growth inh -2.4%.
Screening CSc1ccccc1NC(=O)c1cc(-c2ccco2)on1 returned RE007 growth inh -4.0%, Cycloheximide cs 18.0*, TbPYK inhibitor -4.8%, LmPK inhibitor -1.5%, FBPA Giardia inh -4.7% and Shiga inhibitor 55.1*.
CSc1nnc(-c2sc3cc(Cl)ccc3c2Cl)n1C was read as RE007 growth inh 10.1%, Cycloheximide cs -0.4, TbPYK inhibitor 2.4%, LmPK inhibitor -12.7%, FBPA Giardia inh -0.1% and Shiga inhibitor -7.0.
CC(C)C(NC(=O)C1CCCCC1)C(=O)Nc1ccc2c(c1)OCCO2 (configuration not stated) was read as RE007 growth inh -0.2%, Cycloheximide cs 63.2*, TbPYK inhibitor 2.9%, LmPK inhibitor 1.2%, FBPA Giardia inh -7.2% and Shiga inhibitor active.
For Cc1noc(NS(=O)(=O)c2ccc(N/C=C\C(=O)c3ccncc3)cc2)c1C the results were RE007 growth inh 3.5%, Cycloheximide cs -2.9, TbPYK inhibitor -4.3%, LmPK inhibitor -0.3%, FBPA Giardia inh 11.4% and Shiga inhibitor -4.6.
NS(=O)(=O)c1ccc(N/N=C/c2cn(-c3ccccc3)nc2-c2cccs2)c([N+](=O)[O-])c1 was read as RE007 growth inh -8.0%, Cycloheximide cs 6.3, TbPYK inhibitor 6.1%, LmPK inhibitor -4.0%, FBPA Giardia inh 7.3% and Shiga inhibitor 6.6.
COc1ccc(OCC(=O)Nc2ccc3c(c2)OCO3)cc1 was read as RE007 growth inh -12.8%, Cycloheximide cs 12.7, TbPYK inhibitor -5.9%, LmPK inhibitor 0.5%, FBPA Giardia inh -8.4% and Shiga inhibitor 31.9.
COc1ccc(NC(=O)Nc2nc3ccccc3s2)cc1 was read as RE007 growth inh -1.4%, Cycloheximide cs 43.6*, TbPYK inhibitor -6.0%, LmPK inhibitor 7.0%, FBPA Giardia inh 2.4% and Shiga inhibitor 113.9*.
